The values below come from ChEMBL document CHEMBL2218924, “A broad activity screen in support of a chemogenomic map for kinase signalling research and drug discovery” (Biochem J, 2013).

The target of experiment [1] is T1, Serine/threonine-protein kinase 17A (Homo sapiens) (UniProt Q9UEE5).
T1 sequence (whole entry): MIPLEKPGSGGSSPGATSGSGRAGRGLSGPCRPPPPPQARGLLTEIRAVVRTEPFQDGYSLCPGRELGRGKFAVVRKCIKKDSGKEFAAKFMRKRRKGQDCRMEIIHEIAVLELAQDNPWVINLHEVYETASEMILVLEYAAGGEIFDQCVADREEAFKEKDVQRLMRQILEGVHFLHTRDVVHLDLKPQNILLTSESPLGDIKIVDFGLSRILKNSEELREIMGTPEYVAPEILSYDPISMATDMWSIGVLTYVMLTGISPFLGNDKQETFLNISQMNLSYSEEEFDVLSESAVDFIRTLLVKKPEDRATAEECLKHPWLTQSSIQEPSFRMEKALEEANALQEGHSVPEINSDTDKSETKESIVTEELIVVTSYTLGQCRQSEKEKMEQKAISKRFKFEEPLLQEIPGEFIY
Particulars: at 1 µM.

For experiment [2], the target named is T1, Serine/threonine-protein kinase 17A (Homo sapiens). Particulars: at 10 µM.
In experiment [3] the target is T2, Dual specificity tyrosine-phosphorylation-regulated kinase 2 (Homo sapiens) (UniProt Q92630).
T2 sequence (whole entry): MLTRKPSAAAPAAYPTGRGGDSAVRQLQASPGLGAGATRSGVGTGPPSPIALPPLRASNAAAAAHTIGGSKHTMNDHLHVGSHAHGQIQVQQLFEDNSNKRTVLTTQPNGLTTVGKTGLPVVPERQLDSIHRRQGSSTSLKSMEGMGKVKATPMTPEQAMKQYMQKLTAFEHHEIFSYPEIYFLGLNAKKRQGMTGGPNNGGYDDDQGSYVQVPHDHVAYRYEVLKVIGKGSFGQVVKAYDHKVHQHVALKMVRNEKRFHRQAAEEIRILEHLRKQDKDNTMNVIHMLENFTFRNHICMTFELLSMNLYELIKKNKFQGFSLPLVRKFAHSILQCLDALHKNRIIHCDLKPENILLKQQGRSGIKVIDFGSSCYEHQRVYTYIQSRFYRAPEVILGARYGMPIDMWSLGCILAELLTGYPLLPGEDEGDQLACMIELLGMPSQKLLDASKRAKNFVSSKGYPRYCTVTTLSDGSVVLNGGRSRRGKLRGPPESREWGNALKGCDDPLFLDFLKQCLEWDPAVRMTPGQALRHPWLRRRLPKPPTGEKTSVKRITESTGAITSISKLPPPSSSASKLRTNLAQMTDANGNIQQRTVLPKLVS
To be noted: at 1 µM.

The target of experiment [4] is T2, Dual specificity tyrosine-phosphorylation-regulated kinase 2 (Homo sapiens). To be noted: at 10 µM.
In experiment [5] the target is T3, Ephrin type-A receptor 1 (Homo sapiens) (UniProt P21709).
T3 sequence (whole entry): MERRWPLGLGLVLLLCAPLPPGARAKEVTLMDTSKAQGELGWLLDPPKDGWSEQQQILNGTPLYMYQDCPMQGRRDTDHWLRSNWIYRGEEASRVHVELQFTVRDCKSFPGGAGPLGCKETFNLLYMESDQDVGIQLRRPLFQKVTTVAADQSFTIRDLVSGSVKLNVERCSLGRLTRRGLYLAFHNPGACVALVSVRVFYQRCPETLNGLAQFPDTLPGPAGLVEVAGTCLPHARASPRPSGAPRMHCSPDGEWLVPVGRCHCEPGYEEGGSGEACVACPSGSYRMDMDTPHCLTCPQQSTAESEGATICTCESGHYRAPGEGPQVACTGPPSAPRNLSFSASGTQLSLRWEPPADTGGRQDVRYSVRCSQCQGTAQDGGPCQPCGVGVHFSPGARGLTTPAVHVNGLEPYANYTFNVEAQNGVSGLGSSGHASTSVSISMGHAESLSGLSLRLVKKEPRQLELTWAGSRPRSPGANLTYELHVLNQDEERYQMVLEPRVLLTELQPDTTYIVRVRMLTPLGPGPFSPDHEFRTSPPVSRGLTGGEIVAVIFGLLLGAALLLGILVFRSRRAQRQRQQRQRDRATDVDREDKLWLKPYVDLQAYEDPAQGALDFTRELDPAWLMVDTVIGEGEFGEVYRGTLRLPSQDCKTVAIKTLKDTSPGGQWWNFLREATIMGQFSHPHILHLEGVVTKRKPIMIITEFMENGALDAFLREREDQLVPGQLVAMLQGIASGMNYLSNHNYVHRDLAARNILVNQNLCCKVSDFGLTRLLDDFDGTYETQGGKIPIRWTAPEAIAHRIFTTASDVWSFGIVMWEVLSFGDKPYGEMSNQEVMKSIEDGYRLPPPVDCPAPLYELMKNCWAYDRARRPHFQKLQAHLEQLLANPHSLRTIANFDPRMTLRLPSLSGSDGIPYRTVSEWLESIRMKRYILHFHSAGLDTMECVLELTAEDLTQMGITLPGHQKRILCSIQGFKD
Particulars: at 1 µM.

The target in experiment [6] is T3, Ephrin type-A receptor 1 (Homo sapiens). Particulars: at 10 µM.
Experiment [7] addresses Ephrin type-A receptor 2 (Homo sapiens) (UniProt P29317). Particulars: at 1 µM.
The target is the same in experiment [8]. To be noted: at 10 µM.
For experiment [9], the target named is T4, Ephrin type-A receptor 3 (Homo sapiens) (UniProt P29320).
T4 sequence (whole entry): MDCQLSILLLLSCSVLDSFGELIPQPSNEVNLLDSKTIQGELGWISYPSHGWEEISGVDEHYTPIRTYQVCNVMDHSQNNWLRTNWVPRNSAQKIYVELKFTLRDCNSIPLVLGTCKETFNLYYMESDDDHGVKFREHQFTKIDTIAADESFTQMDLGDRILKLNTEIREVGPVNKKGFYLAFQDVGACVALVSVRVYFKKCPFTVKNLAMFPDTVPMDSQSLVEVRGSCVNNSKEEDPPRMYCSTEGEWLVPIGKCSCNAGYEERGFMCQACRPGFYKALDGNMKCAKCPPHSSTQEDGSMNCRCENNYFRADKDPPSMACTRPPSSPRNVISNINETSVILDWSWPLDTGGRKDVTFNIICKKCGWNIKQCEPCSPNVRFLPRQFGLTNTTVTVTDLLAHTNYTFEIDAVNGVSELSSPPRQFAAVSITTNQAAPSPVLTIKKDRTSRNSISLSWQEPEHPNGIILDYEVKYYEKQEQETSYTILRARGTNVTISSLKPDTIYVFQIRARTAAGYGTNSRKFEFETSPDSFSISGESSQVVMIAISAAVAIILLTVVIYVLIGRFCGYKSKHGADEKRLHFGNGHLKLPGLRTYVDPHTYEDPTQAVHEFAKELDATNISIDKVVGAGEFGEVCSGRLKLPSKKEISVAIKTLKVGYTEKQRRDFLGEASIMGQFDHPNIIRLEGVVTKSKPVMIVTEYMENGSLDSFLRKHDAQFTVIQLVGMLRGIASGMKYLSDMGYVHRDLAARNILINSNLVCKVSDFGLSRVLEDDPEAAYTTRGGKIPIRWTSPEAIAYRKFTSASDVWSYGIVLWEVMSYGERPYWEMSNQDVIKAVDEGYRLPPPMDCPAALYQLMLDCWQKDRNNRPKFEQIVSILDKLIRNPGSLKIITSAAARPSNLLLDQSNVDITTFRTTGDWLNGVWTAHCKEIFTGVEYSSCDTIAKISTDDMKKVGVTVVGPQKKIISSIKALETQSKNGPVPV
Particulars: at 1 µM.

Experiment [10] concerns the target T4, Ephrin type-A receptor 3 (Homo sapiens). Particulars: at 10 µM.
The target in experiment [11] is Ephrin type-A receptor 4 (Homo sapiens) (UniProt P54764). To be noted: at 10 µM.
Sequence of Ephrin type-A receptor 4 (Homo sapiens) (P54764 whole entry): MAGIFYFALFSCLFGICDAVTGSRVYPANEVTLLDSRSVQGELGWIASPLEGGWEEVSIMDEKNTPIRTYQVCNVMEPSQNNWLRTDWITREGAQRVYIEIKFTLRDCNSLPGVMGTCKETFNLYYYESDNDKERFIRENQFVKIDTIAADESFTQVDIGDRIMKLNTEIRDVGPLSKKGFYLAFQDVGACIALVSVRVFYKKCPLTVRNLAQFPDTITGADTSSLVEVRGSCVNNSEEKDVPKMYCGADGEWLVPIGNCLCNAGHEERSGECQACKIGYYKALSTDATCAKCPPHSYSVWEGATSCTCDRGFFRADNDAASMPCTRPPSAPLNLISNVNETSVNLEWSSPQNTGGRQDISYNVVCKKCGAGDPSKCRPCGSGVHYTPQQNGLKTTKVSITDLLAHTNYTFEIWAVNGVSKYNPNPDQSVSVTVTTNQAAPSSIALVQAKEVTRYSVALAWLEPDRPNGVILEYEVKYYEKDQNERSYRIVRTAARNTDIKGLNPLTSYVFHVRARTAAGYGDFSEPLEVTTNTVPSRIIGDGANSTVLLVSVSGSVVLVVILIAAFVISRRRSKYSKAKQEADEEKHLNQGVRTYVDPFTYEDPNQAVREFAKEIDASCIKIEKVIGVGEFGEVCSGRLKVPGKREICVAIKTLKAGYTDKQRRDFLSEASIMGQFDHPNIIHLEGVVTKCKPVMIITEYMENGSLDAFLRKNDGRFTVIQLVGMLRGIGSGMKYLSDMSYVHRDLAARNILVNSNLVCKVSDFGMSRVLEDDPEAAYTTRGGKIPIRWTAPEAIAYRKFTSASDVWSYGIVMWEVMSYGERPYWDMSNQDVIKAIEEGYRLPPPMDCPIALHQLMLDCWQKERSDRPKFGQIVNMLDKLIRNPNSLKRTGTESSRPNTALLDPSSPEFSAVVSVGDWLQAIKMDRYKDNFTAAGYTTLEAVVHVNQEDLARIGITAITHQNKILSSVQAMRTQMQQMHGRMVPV
Experiment [12] addresses Ephrin type-A receptor 7 (Homo sapiens) (UniProt Q15375). To be noted: at 10 µM.
For experiment [13], the target named is T5, Ephrin type-B receptor 1 (Homo sapiens) (UniProt P54762).
T5 sequence (whole entry): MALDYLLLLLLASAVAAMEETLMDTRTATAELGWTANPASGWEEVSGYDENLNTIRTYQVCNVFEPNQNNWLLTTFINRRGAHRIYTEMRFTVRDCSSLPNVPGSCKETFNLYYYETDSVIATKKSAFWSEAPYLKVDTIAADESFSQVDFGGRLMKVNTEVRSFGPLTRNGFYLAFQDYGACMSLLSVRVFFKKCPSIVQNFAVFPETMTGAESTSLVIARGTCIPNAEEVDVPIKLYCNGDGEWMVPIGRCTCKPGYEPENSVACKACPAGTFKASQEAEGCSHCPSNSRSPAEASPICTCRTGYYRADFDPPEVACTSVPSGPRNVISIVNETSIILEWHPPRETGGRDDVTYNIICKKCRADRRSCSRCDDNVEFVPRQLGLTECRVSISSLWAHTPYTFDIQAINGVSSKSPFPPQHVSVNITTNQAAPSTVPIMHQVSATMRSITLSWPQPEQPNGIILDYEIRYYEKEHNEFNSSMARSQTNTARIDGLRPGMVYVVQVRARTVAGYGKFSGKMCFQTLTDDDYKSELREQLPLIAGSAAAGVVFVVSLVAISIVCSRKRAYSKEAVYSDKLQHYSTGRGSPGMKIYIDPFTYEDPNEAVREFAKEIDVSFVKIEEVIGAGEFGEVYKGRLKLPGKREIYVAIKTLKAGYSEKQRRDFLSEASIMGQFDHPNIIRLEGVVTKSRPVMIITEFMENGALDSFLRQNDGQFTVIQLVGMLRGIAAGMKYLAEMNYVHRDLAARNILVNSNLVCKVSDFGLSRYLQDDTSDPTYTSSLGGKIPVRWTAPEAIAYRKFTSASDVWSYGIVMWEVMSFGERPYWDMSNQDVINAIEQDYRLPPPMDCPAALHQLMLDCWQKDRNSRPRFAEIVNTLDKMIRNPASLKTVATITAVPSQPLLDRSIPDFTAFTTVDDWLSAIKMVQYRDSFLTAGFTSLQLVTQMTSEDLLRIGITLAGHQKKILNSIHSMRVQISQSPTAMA
To be noted: at 1 µM.

Experiment [14] deals with Ephrin type-A receptor 4 (Homo sapiens) (UniProt P54764). Particulars: at 1 µM.
Experiment [15] concerns the target Ephrin type-A receptor 5 (Homo sapiens) (UniProt P54756). Particulars: at 1 µM.
Experiment [16] shares this target. To be noted: at 10 µM.
For experiment [17], the target named is Ephrin type-A receptor 7 (Homo sapiens) (UniProt Q15375). To be noted: at 1 µM.
Sequence of Ephrin type-A receptor 7 (Homo sapiens) (Q15375 28-998 limits assumed): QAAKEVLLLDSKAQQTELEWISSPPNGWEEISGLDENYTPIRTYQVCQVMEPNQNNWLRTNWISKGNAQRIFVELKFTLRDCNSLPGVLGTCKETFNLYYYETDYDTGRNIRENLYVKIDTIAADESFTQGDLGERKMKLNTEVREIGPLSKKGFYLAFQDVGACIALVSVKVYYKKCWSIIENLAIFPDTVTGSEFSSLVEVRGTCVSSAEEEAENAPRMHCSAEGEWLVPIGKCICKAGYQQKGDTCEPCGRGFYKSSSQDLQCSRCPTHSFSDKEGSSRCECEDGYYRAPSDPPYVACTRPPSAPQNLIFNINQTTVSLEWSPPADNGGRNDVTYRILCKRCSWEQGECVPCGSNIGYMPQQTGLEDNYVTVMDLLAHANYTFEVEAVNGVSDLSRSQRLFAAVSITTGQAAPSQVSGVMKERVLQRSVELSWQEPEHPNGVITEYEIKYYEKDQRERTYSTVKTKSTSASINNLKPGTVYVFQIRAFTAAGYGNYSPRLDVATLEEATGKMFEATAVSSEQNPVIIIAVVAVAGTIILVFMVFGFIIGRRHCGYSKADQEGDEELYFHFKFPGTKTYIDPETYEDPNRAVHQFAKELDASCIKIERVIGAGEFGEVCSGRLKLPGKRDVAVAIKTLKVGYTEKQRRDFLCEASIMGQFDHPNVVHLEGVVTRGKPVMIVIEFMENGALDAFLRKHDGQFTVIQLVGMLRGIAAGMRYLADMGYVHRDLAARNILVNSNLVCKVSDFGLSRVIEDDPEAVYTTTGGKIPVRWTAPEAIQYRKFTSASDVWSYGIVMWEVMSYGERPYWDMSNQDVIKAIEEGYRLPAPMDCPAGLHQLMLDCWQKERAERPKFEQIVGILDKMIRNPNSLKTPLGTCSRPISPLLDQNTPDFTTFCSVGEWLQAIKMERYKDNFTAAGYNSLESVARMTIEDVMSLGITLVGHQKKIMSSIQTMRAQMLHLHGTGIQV
Experiment [18] has as its target T6, Ephrin type-A receptor 8 (Homo sapiens) (UniProt P29322).
T6 sequence (whole entry): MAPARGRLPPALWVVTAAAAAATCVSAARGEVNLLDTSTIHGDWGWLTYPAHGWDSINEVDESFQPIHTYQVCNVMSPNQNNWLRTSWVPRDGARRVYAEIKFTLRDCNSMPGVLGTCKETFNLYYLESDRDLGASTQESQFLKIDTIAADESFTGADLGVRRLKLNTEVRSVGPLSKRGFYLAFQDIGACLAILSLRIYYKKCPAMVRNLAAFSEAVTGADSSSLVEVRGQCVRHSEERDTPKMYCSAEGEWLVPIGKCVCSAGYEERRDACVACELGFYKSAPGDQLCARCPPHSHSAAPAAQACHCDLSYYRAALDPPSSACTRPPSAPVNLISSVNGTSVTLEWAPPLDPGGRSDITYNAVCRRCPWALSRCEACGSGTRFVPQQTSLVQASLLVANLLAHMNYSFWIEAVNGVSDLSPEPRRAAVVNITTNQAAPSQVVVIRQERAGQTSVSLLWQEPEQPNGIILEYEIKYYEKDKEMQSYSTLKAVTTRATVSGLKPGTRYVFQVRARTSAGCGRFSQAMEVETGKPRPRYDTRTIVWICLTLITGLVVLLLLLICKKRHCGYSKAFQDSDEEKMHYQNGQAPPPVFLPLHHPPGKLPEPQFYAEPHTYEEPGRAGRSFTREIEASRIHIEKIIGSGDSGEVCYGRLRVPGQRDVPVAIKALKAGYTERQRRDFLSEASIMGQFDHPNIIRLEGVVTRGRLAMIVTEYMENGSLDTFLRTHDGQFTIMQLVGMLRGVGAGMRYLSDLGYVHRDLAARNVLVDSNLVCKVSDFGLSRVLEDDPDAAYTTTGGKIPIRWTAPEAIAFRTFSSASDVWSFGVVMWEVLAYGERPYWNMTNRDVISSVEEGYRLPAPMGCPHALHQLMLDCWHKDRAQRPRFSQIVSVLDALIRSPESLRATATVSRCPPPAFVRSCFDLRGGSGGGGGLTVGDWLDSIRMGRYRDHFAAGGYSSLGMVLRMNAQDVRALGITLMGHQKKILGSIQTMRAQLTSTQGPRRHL
To be noted: at 1 µM.

For experiment [19], the target named is T6, Ephrin type-A receptor 8 (Homo sapiens). Particulars: at 10 µM.

Sequence of Ephrin type-A receptor 2 (Homo sapiens) (P29317 whole entry): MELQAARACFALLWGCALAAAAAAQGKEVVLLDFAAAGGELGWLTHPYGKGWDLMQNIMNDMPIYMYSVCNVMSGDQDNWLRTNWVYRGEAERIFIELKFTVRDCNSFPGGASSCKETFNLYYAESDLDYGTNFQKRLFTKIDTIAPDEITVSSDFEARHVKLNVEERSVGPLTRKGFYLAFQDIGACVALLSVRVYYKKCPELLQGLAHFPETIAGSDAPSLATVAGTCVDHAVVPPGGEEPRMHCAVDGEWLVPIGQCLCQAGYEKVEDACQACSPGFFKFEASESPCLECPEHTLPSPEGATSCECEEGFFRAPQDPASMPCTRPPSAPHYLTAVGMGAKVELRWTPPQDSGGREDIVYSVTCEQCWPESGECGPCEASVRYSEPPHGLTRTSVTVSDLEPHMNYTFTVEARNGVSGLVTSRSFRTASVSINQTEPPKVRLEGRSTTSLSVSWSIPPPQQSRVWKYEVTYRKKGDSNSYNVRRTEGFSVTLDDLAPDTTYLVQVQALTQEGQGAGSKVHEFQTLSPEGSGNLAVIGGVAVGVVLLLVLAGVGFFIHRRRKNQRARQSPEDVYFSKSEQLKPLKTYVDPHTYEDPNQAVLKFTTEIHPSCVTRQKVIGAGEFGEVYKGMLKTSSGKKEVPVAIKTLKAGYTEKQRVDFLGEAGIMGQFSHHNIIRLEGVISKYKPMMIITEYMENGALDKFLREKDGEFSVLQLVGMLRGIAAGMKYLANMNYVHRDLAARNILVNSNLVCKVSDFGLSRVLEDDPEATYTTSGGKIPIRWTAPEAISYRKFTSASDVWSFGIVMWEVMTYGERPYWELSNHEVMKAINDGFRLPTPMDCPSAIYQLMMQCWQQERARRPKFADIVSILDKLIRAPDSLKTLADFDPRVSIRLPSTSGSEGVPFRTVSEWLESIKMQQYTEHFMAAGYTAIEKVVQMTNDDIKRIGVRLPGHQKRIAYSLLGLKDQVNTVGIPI
Sequence of Ephrin type-A receptor 5 (Homo sapiens) (P54756 whole entry): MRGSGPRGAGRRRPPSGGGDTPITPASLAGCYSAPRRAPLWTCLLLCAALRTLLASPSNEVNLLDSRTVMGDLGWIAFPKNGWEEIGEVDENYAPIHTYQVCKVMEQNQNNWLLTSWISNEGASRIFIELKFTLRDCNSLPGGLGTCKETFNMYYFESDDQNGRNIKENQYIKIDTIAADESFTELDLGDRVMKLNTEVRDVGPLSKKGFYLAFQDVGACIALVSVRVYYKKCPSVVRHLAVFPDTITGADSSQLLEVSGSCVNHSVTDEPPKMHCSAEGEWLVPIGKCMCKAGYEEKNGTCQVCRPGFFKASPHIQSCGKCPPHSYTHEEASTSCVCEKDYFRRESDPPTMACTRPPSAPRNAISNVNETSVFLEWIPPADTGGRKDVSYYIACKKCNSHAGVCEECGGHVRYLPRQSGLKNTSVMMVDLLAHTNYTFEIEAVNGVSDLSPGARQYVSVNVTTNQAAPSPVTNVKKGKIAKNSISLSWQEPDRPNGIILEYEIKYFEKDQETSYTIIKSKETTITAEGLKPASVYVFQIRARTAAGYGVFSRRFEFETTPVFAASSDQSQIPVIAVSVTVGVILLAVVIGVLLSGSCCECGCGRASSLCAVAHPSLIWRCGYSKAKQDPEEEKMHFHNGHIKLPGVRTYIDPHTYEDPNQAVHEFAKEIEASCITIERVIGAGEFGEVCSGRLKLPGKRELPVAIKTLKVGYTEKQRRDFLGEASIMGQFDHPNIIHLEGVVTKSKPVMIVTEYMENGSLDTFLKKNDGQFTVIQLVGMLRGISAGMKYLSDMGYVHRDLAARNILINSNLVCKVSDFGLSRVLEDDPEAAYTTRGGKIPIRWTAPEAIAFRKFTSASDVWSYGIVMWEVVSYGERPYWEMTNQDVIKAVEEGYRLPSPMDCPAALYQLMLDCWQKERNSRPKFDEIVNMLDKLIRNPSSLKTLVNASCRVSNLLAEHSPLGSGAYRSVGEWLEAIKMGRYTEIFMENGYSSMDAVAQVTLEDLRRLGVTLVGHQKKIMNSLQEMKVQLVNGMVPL

Usually residual activity stands for the signal under treatment as a percentage of the control signal. In the case of `c1cc(-c2cnn3cc(-c4ccc(OCCN5CCCCC5)cc4)cnc23)ccn1`, the residual activity in experiment [1] is 19%; in [2], 7%; in [3], 52%; in experiment [4], 7%; in [5] it was 17%; in experiment [6], 1%. Besides, the residual activity stood at 59% in experiment [7]; 8% in [8]; 58% in [9]; 7% in [10]; 39% in experiment [11]; 51% in [12]. In addition, the residual activity in [13] was determined as 37%.

For the compound `COC(=O)[C@@]1(O)C[C@H]2O[C@]1(C)n1c3ccccc3c3c4c(c5c6ccccc6n2c5c31)C(=O)NC4`, the residual activity in experiment [1] is 0%; in experiment [2], 1%; in experiment [3], 2%; in experiment [4] it was -4%; in [5], 3%; in experiment [6], 0%. Also, the residual activity in experiment [7] was 44%; in experiment [8] it was 8%; in experiment [9] it was 42%; in experiment [10], 5%; in experiment [14] it was 83%; in experiment [11], 43%. For the same compound, the residual activity in [15] stood at 66%; in [16], 13%; in experiment [17] it was 32%; in experiment [12], 4%; in experiment [18], 78%; in experiment [19] it was 40%. In addition, the residual activity in experiment [13] was found to be 39%.
